Dicer inh: inhibitors of Dicer pre-microRNA processing, primary screen, biochemical, cat-ELCCA, chemiluminescence; 6% of 47,000 active; cat-ELCCA pre-miR-21 Dicer processing; stronger effect = higher value; Endoribonuclease Dicer (Homo sapiens), Q9UPY3; z-score at 25 µM; in the data active = z-score above about 3, passing the limit was not always enough;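 also: plate controls were vehicle for no effect and no enzyme for full effect; higher signal means more uncleaved substrate so more Dicer inhibition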
Active calls of the source: *. Many of the other results were omitted from the sample, so hits are more common in it than they were.

SMILES	Dicer inh
CC(C)c1ccc(S(=O)(=O)n2nnc3ccccc32)cc1	0.86
CCOC(CC(=O)NNC(=O)c1c(-c2c(F)cccc2Cl)noc1C)OCC	-2.99
COc1ccc(CN2CCN(Cc3ccc4c(c3)OCO4)CC2)cc1	0.54
CCCCNC(=O)n1nc(SC)cc1-c1sc(-c2cccs2)nc1C	0.33
CC(C)(C)NC(=O)NC(=O)c1ccc(Oc2ccc(C(F)(F)F)cc2[N+](=O)[O-])cc1	3.76*
CC1SC(c2cccnc2)N(c2ccc(F)cc2F)C1=O (centres undefined)	2.94
CCOC(=O)c1sc2c(c1O)c(=O)n(-c1ccccc1)c(=S)n2-c1ccccc1	-0.09
Cc1ccc(-c2cn3ccc(C)cc3n2)cc1	1.06
CCN(CC)CCSc1nc(O)c(C(C)C)c(=O)[nH]1	4.22*
N#CCS(=O)(=O)c1cccc(Cl)c1	-0.17
CC(C)(C)c1cc(C2=NNC(O)(C(F)(F)F)C2)c2c(c1)C(C)(C)CC2 (centres undefined)	-3.98
Cc1cc(NCc2ccc3c(c2)OCO3)ccc1Br	3.81*
CCc1nn2c(N)c(C#N)cnc2c1-c1ccccc1	-1.6
CN(C)c1ccc(C(O)C(=O)c2cccs2)cc1 (centres undefined)	0.15
Cc1cc2n(n1)C(c1cccc(Cl)c1)Nc1c(C)cccc1-2 (centres undefined)	6.22*
CC1=C(C(=O)OCCOc2ccccc2)C(c2ccc(C)o2)C2=C(CC(c3cccs3)CC2=O)N1 (centres undefined)	2.51
COc1ccc(-n2c(C)c([N+](=O)[O-])c3ccc(O)c(CN4CCCCC4)c32)cc1	3.51*
Cc1ccc2nc(-c3ccc(N)cc3)oc2c1	0.3
c1ccc2c(c1)nc(NCc1ccc3c(c1)OCO3)n2CCN1CCOCC1	-0.44
CCOc1ccccc1-c1nc(-c2ccc(-c3cccc(OC)c3)nc2OC)no1	0.28
CC1(C)Cc2c(sc3ncn4nc(-c5ccncc5)nc4c23)C(C)(C)N1	0.58
FC(F)(F)c1cnc(NCCNc2cnc3ccccc3n2)c(Cl)c1	-1.18
COC(=O)c1noc(-c2ccc(F)cc2)n1	-0.21
O=C(c1cccnc1)N1CCN(c2ccc3ccccc3n2)CC1	4.24*
CC(=O)Nc1cccc(-n2nnc(SCC(=O)c3ccc4c(c3)OCCO4)n2)c1	-2.08
SMILES	Dicer inh
Cc1ccc(S(=O)(=O)Nc2ccc3c(c2)Cc2cc(Br)ccc2-3)cc1	3.35*
CCOC(=O)C(=CNNC(=O)c1ccc(OC)cc1)C(=O)OCC	-0.5
OCCN1CCN(c2ncc(Cl)cc2C(F)(F)F)CC1	0.57
COc1ccc(C2C(C#N)=C(N)Oc3ccc4ccccc4c32)cc1 (centres undefined)	1.09
CCc1ccc(N2C(=O)C3NN=C(C(=O)OCc4ccccc4)C3C2=O)cc1 (centres undefined)	0.43
C(C#CCOc1ccccc1)#CCOc1ccccc1	-1.08
Cc1cccc(Cl)c1/C=N/Nc1ccc(-c2csnn2)cc1	46.6
CC1(C)CC(=O)C=C(Sc2ccc(C#N)cc2[N+](=O)[O-])S1	0.96
CC(C)CCn1c(N2CCCCC2)nc2c1c(=O)[nH]c(=O)n2C	-1.35
CCOc1ccc(C2C(C(=O)OCc3ccccc3)=C(C)N=C3SCCC(=O)N32)cc1OCC (centres undefined)	2.15
CC1SCC(=NOC(=O)c2ccccc2Cl)CS1 (centres undefined)	-1.27
CCN1C(=O)C2(/C(=C(/O)c3ccc(C)cc3)C(=O)C(=O)N2CCCN(C)C)c2ccccc21 (centres undefined)	0.44
COc1ccc(CNCc2ccc(Br)cc2)c(OC)c1	0.88
Nc1nc2ccccc2n1Cc1ccccc1	-0.02
COc1ccc(OC(C)c2nc(-c3ccc(Cl)cc3)no2)cc1 (centres undefined)	2.36
COc1ccc(-c2sc(/N=C/c3cccs3)c(C#N)c2C)cc1OC	1.1
O=C1CCC(=O)N1CNc1ccccc1C(F)(F)F	-0.13
C=CCOc1ccc(/C(O)=C2/C(=O)C(=O)N(CCOC)C23C(=O)N(C)c2ccccc23)cc1 (centres undefined)	-0.06
COCCn1c(-c2ccccc2)nc(=S)c2c1CC(C)(C)OC2	-0.39
Cc1[nH]c2ccccc2c1C(=O)CN1CCN(Cc2ccc3c(c2)OCO3)CC1	3.34*
O=S(=O)(Nc1ccc(OCc2ccccc2)cc1)c1ccc2c(c1)OCCO2	3.36*
Cn1ncc(C(=O)O)c1NNC(=O)CC(C)(C)CC(=O)O	0.85
O=C1C(=O)N(CCCN2CCOCC2)C(c2ccccc2F)/C1=C(\O)c1ccc(Cl)cc1 (centres undefined)	-2.61
O=S(=O)(CCc1ccncc1)c1ccc(Cl)cc1	4.35*
O=C(O)/C=C\C(=O)NCc1csc2ccccc12	5.35*
SMILES	Dicer inh
CCOC(=O)c1nnn(-c2nonc2N)c1-c1cccs1	-0.05
Fc1ccc(CN2C3=NCCCN3c3ccccc32)cc1	0.52
O=[N+]([O-])c1cc(C(F)(F)F)ccc1Oc1ccc(F)cc1	23.7
COc1ccc(C2CC(=O)C3=C(C2)NC(C)=C(C(=O)OCC(C)C)C3c2ccc(F)cc2)cc1 (centres undefined)	5.22
CCC1SC2=NC(C)=C(C(=O)OCCOC)C(c3ccc(OCc4ccccc4)cc3)N2C1=O (centres undefined)	0.38
N#Cc1c(SCc2ccc(Cl)cc2)nsc1Nc1ccc(Cl)cc1	3.04*
CC(=O)ON=C1c2cc([N+](=O)[O-])ccc2-c2ccc([N+](=O)[O-])cc21	2.09
CCOC(=O)c1cnn(-c2nc(C)nc3c2cnn3-c2ccccc2)c1N	2.47
CCCN1C(=O)C2(/C(=C(/O)c3ccc(C)cc3)C(=O)C(=O)N2CCCN(C)C)c2ccccc21 (centres undefined)	0.61
O=C(/C=C/c1cccs1)Oc1c(Br)cc(Br)cc1Br	-1.17
O=C(O)C1(c2ccccc2)CCOCC1	12.3
O=C(NNc1cc(Cl)ccc1Cl)C1CCCS1 (centres undefined)	1.64
CCSCCOC(=O)C1=C(C)NC2=C(C(=O)CC(c3ccccc3)C2)C1c1ccc(F)cc1 (centres undefined)	-0.88
COc1ccc(-c2cc(C(=O)O)c3ccccc3n2)cc1OC	1.71
O=S(=O)(Nc1ccc2c(c1)OCCO2)c1ccc(-c2ccno2)s1	-0.93
O=C1/C(=C\c2ccc(F)cc2)N=C(c2ccccc2)N1Cc1ccc(F)cc1	-0.65
CC(C)(C)OC(=O)N[C@@H](Cc1ccccc1)C(=O)OCc1ccc(CC(=O)O)cc1	0.83
CCCCn1c(SCC(=O)OC)nc2sc3c(c2c1=O)CCC3	4.28*
COC(=O)c1c(C)oc2ccc(OC(=O)N3CCOCC3)cc12	5.73*
COC1=C(OC)C2(C=CC1=O)CC(C)(C)N=C2SC (centres undefined)	1.08
COc1c(Br)c(Br)c(Br)c2c1OCCO2	-0.84
Cc1ccc(C)c(NCc2ccc3c(c2)OCO3)c1	5.43*
Cc1ccccc1C1NC(=O)c2c(sc3c2CCN(C)C3)N1 (centres undefined)	0.05
COC(=O)CSc1nc2ccc(Cl)cc2s1	0.92
O=C1c2cccc([N+](=O)[O-])c2C(=O)N1c1ccc(OC(F)(F)F)cc1	-0.86
SMILES	Dicer inh
CCCN1C(=O)C2(/C(=C(/O)c3ccc(OCC)cc3)C(=O)C(=O)N2CCN(C)C)c2ccccc21 (centres undefined)	50.8
CC1(C)CC(=O)Nc2ccccc2S1	0.47
Cc1nc(-c2ccccc2)c2c(=O)cc(-c3ccccc3)[nH]c2n1	1.8
COc1ccc(CCN2C(=O)CSC2=Nc2c(Br)cc(F)cc2Br)cc1OC	-0.01
CCOC(=O)Nc1sc(C)c(CC)c1C(N)=O	0.82
Nc1nc(-c2ccc3ccccc3c2)cs1	0.5

Screens (PubChem)
